Source: PubChem BioAssay
Calls of active or inactive are those of the source.

Key:
[1] = system: Wnt5a (protein binding on small-molecule microarray); assay: small molecules binding Wnt5a protein – biophysical, small-molecule microarray, 635/667 nm fluorescence, primary screen (AID 1142); settings: 635 nm fluorescence, higher = more signal;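 also: fluorescence read at 667 nm with signal to noise per printed feature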
[2] = ATP-based viability of Huh7 replicon cells – cell-based, CellTiter-Glo luminescence, basal, 48 h, cytotoxicity control for HCV replication inhibitor project, primary screen (AID 1143); settings: higher = more signal, called active from +8 up or from −8 down;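 also: Huh7 hepatoma cells carrying a hepatitis C replication reporter with no stimulus; test concentration not given here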
[3] = basal CRE-LacZ reporter activity in PC12 – cell-based, unstimulated, primary screen (AID 1145); settings: no forskolin, luminescence, 4.5 h, higher = more signal, called active from +8 up or from −8 down
[4] = forskolin-driven CRE-LacZ activity in PC12 – cell-based, CRE-LacZ reporter, forskolin-stimulated, primary screen (AID 1146); settings: luminescence, 4.5 h, higher = more signal, called active from +8 up or from −8 down;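 also: PC12 cells with 6xCRE LacZ reporter stimulated by forskolin 10 µM; beta-galactosidase reporter signal reflecting CREB driven transcription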
[5] = biological target: Streptavidin (Streptomyces avidinii) (UniProt P22629); assay: compounds binding control protein streptavidin – biophysical, small-molecule microarray, 635/667 nm fluorescence, artefact control for SMM compound annotation, primary screen (AID 1147); settings: higher = more signal;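 also: signal reflects streptavidin binding to arrayed compounds as a control protein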
[6] = probe aInhba binding on compound microarray – biochemical, small-molecule microarray, 635/667 nm fluorescence, primary screen (AID 1148); settings: higher = more signal;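 also: score merges 667nm spot fluorescence with signal-to-noise for antibody binding to printed compounds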
Torsin-1A (Homo sapiens) [7] = biological target: Torsin-1A (Homo sapiens) (UniProt O14656); assay: TOR1A wild-type binding on microarray – cell lysate, small-molecule microarray, lysate, 635/667 nm, primary screen (AID 1149); settings: COS7 hTOR1A-WT lysate, 635 nm fluorescence, higher = more signal
Torsin-1A (Homo sapiens) [8] = biological target: Torsin-1A (Homo sapiens) (UniProt O14656); assay: torsin A mutant lysate binding on microarrays – cell lysate, small-molecule microarray, COS7 lysate, 635/667 nm fluorescence, primary screen (AID 1150); settings: COS7 hTOR1A mutant lysate, 635 nm fluorescence, higher = more signal;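 also: score pools 667 nm emission and signal to noise measuring lysate protein binding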
[9] = system: Sonic hedgehog protein (Shh); assay: Sonic hedgehog microarray binding compounds – biochemical, small-molecule microarray, 635/667 nm fluorescence, primary screen (AID 1151); settings: 635 nm fluorescence, higher = more signal;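 also: Shh protein binding to compounds spotted on small-molecule microarray slides; score combines spot fluorescence intensity with signal-to-noise across triplicate slides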

Chain of Torsin-1A (Homo sapiens) (O14656 whole entry, looked up): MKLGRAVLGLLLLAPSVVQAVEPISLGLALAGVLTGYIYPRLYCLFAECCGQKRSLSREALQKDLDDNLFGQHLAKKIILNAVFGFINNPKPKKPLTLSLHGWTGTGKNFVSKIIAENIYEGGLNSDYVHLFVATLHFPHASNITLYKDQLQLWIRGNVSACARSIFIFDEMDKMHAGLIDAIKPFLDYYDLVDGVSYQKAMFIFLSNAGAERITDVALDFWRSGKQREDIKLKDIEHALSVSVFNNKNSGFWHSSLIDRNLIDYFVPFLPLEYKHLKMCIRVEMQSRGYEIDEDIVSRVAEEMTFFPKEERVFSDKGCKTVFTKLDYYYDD
Chain of Streptavidin (Streptomyces avidinii) (P22629 whole entry, looked up): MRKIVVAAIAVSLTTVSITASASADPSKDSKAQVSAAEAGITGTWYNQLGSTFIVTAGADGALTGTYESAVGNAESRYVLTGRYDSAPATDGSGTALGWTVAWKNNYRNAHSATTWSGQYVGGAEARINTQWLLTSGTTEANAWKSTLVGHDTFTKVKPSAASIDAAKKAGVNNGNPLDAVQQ

SMILES: CC(C)[Si]1(C(C)C)O[C@@H](c2ccccc2)c2cc(C3CC3)nc(-c3ccc(Oc4ccccc4)cc3)c21
- composite z-score [1]: -0.217
- z-score [2]: -0.313 (inactive)
- z-score [3]: 0.0176 (inactive)
- z-score [4]: -0.59 (inactive)
- composite z-score [5]: -0.646
- composite z-score [6]: -0.0082
- composite z-score (Torsin-1A (Homo sapiens) [7]): -0.617
- composite z-score (Torsin-1A (Homo sapiens) [8]): -0.0373
- composite z-score [9]: -0.239

SMILES: CCN1C(C)=C(C(=O)OC)[C@@H](c2ccccc2)N2C(=O)[C@@]3(C(=O)OC)O[C@@]12[C@@H]1C(=O)CCC[C@@H]13
- composite z-score [1]: 0.365
- z-score [2]: -0.419 (inactive)
- z-score [3]: 0.462 (inactive)
- z-score [4]: -0.51 (inactive)
- composite z-score [5]: -0.213
- composite z-score [6]: 0.115
- composite z-score (Torsin-1A (Homo sapiens) [7]): 0.385
- composite z-score (Torsin-1A (Homo sapiens) [8]): 0.353
- composite z-score [9]: 2.02

SMILES: O=[N+]([O-])c1ccc(C[n+]2ccc3ccc(O)cc3c2)o1
- composite z-score [1]: 0.465
- z-score [2]: -0.893 (inactive)
- z-score [3]: -0.815 (inactive)
- z-score [4]: -1.3 (inactive)
- composite z-score [5]: 1.29
- composite z-score [6]: 0.0857
- composite z-score (Torsin-1A (Homo sapiens) [7]): 0.244
- composite z-score (Torsin-1A (Homo sapiens) [8]): 1.07
- composite z-score [9]: 0.841

SMILES: O=C(O)[C@@H]1Cc2c([nH]c3ccccc23)[C@@H](c2ccccc2)N1
- composite z-score [1]: 0.019
- z-score [2]: -0.691 (inactive)
- z-score [3]: 0.109 (inactive)
- z-score [4]: -1.69 (inactive)
- composite z-score [5]: 0.29
- composite z-score [6]: -0.164
- composite z-score (Torsin-1A (Homo sapiens) [7]): 0.589
- composite z-score (Torsin-1A (Homo sapiens) [8]): 0.409
- composite z-score [9]: 0.371

SMILES: CN(C)CCCC[C@@H]1NC(=O)[C@@H]2C[C@H](C(=O)NCCCCCNC(=O)CS)[C@H](c3ccc(O)cc3)N2C1=O
- composite z-score [1]: 0.202
- z-score [2]: 0.0694 (inactive)
- z-score [3]: -0.667 (inactive)
- z-score [4]: -1 (inactive)
- composite z-score [5]: 0.799
- composite z-score [6]: 0.264
- composite z-score (Torsin-1A (Homo sapiens) [7]): 1.4
- composite z-score (Torsin-1A (Homo sapiens) [8]): 0.847
- composite z-score [9]: 2.06

SMILES: C=C[C@H](OC)[C@@H](OC(=O)Nc1ccc(SC)cc1)c1ccc(OC)c(O)c1
- composite z-score [1]: -0.29
- z-score [2]: -0.0203 (inactive)
- z-score [3]: -0.113 (inactive)
- z-score [4]: -1.26 (inactive)
- composite z-score [5]: -1.28
- composite z-score [6]: -0.128
- composite z-score (Torsin-1A (Homo sapiens) [7]): -0.678
- composite z-score (Torsin-1A (Homo sapiens) [8]): 0.157
- composite z-score [9]: 0.417

SMILES: CO[C@@H]1COC(=O)CC=C[C@@H](C)[C@H](OC)COC(=O)CC=C[C@H]1C
- composite z-score [1]: -0.0731
- z-score [2]: -0.147 (inactive)
- z-score [3]: -0.658 (inactive)
- z-score [4]: -0.82 (inactive)
- composite z-score [5]: -0.428
- composite z-score [6]: -0.253
- composite z-score (Torsin-1A (Homo sapiens) [7]): 0.685
- composite z-score (Torsin-1A (Homo sapiens) [8]): 0.349
- composite z-score [9]: 1.29

SMILES: CC(C)CN1C(=O)[C@@]2(Cc3ccccc31)c1ccccc1C(=O)N(C1CCCCC1)[C@H]2c1ccc(CO)cc1
- composite z-score [1]: -0.194
- z-score [2]: -2.02 (inactive)
- z-score [3]: -0.152 (inactive)
- z-score [4]: -0.876 (inactive)
- composite z-score [5]: -1.12
- composite z-score [6]: -0.208
- composite z-score (Torsin-1A (Homo sapiens) [7]): -0.475
- composite z-score (Torsin-1A (Homo sapiens) [8]): -0.488
- composite z-score [9]: -0.264

SMILES: COC(=O)C[C@H]1O[C@]2(C(=O)N(C)c3ccccc32)[C@@H](C)[C@@H]1[Si](C)(C)c1ccc(OC)cc1
- composite z-score [1]: 0.259
- z-score [2]: -4.23 (inactive)
- z-score [3]: 2.23 (inactive)
- z-score [4]: -1.58 (inactive)
- composite z-score [5]: 0.781
- composite z-score [6]: 0.138
- composite z-score (Torsin-1A (Homo sapiens) [7]): 0.639
- composite z-score (Torsin-1A (Homo sapiens) [8]): 0.236
- composite z-score [9]: 0.661

SMILES: CO[C@H]1COC(=O)[C@@H](Cc2ccccc2)NC(=O)[C@@H](C)COC(=O)CC=C[C@@H]1C
- composite z-score [1]: -0.0866
- z-score [2]: 0.7 (inactive)
- z-score [3]: 8.02 (active)
- z-score [4]: -0.445 (inactive)
- composite z-score [5]: -0.282
- composite z-score [6]: -0.263
- composite z-score (Torsin-1A (Homo sapiens) [7]): 0.379
- composite z-score (Torsin-1A (Homo sapiens) [8]): -0.0112
- composite z-score [9]: 1.02

SMILES: CC(C)(C)OC(=O)CC[C@@]1(C(=O)NCc2ccccc2)N=C(c2ccc(OCCCO)cc2)O[C@@H]1c1ccccc1
- composite z-score [1]: 0.337
- z-score [2]: -4.58 (inactive)
- z-score [3]: 0.573 (inactive)
- z-score [4]: -2.42 (inactive)
- composite z-score [5]: 1.41
- composite z-score [6]: 0.346
- composite z-score (Torsin-1A (Homo sapiens) [7]): 0.461
- composite z-score (Torsin-1A (Homo sapiens) [8]): 1.04
- composite z-score [9]: -0.282
